14-3-3g Raf – modulators of 14-3-3 gamma protein binding, primary screen, biochemical, fluorescence polarization; 14-3-3 protein gamma (Homo sapiens), P61981; FP, 14-3-3gamma / TMR-pS259-Raf peptide binding; inhibition, % at 40 µM; 0.19% of 160,000 active; in the data active = inhibition above about 30%;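 note: 0% = protein plus tracer without compound and 100% = blank with tracer alone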
Target sequence (P61981 whole entry, looked up): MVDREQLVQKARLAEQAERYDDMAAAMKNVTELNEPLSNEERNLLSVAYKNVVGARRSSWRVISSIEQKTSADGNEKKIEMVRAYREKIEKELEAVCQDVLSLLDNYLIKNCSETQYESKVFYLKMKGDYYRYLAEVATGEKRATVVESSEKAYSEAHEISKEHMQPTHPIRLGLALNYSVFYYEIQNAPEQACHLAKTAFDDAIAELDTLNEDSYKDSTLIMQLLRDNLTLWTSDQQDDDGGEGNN
Numbers without * were called inactive; ! = not active in a repeat. This excerpt belongs to a sample that is enriched for hits.

SMILES | 14-3-3g Raf
Cc1ccc(CSc2nnc3c(n2)OC(c2ccncc2)Nc2ccccc2-3)cc1 (stereo not drawn) | 76*
CCSc1nnc2c(n1)OC(C1CC=C(C)CC1C)Nc1ccccc1-2 (stereo not drawn) | -31
O=C(Nc1cccc(-c2nc3ncccc3o2)c1)c1ccc(Cl)c([N+](=O)[O-])c1 | -10
CCN(CCCNC(=O)CCCN1C(=O)COc2ccc(C)cc21)c1cccc(C)c1 | 2
COc1ccc2nc(C)cc(Nc3ccc(F)cc3)c2c1 | -66
O=C(NCCc1c[nH]c2ccccc12)C1CCN(c2nnc(N3CCCC3=O)s2)CC1 | 4
O=C(O)c1ccc2c(c1)C1C=CCC1C(C(=O)O)N2 (stereo not drawn) | 36*
NC1=CC(=O)c2cccc3cccc1c23 | 80*!
O=C1C2C3C=CC(C3)C2C(=O)N1c1ccc(O)cc1 (stereo not drawn) | -5
Cc1ccc(N(C)S(=O)(=O)c2ccc3[nH]cc(C(=O)NCc4ccccn4)c(=O)c3c2)cc1C | -3
Cc1ccc2c(c1)NC(=O)C(CC(=O)NCCN(C)C)O2 (stereo not drawn) | 2
O=C(CSc1nc2ccccc2n1S(=O)(=O)c1cccc([N+](=O)[O-])c1)NCc1cccs1 | -2
CCOC(=O)C1C(=O)C=C(c2ccc(C)cc2)CC1c1ccc(C)cc1 (stereo not drawn) | 2
Oc1ccccc1C=Cc1noc(-c2ccccc2O)n1 | -2
CC(=O)Oc1c(C)cc(O)c2ccccc12 | 3
Fc1ccccc1C1C=C(c2ccc(Br)s2)Nc2nc3ccccc3n21 (stereo not drawn) | -107
CCOC(=O)c1c(C)c(C(=O)N2CCc3ccccc3C2)c(C)n1CC | -11
O=C(O)CCCCCN1C(=O)c2cccc3c(N4CCCCC4)ccc(c23)C1=O | -42
CSc1ccc(NC(=O)c2sc3nc(-c4cccs4)ccc3c2N)cc1 | -6
COc1ccc(C2/C(=C(\O)c3ccc(Br)cc3)C(=O)C(=O)N2CCCn2ccnc2)cc1 (stereo not drawn) | -7
Cc1cc(Br)ccc1N=Cc1c(O)ccc2ccccc12 | -2
Cc1ccc(-c2ccccc2)n1-c1ccc(O)c(C(=O)O)c1 | -39
O=C(O)c1cccnc1SC1CC(=O)N(c2ccc([N+](=O)[O-])cc2)C1=O (stereo not drawn) | -5
Cc1cccc(N(CC(=O)NC2CC3CCC2C3)S(=O)(=O)c2ccccc2)c1C (stereo not drawn) | 1
Cc1ccc(C(=O)Nc2ccc(F)cc2)cc1S(=O)(=O)N1CCCCCC1 | -5
SMILES | 14-3-3g Raf
O=C(NCc1cccs1)C1CCN(S(=O)(=O)c2ccc(Br)s2)CC1 | -3
CCc1ccc2oc(=O)cc(CN3CCOCC3)c2c1 | -1
CC1CCCCN1C(=O)CSc1nc(-c2ccccc2)cc(=O)[nH]1 (stereo not drawn) | -10
COc1ccccc1NC(=O)c1cc2ccccc2c(C=Nc2ccc(OC(F)F)cc2)c1O | 112*
CSc1nnc2c(n1)OC(c1ccc(OCC(=O)O)cc1)Nc1ccccc1-2 (stereo not drawn) | -3
CCC(C)OC(=O)C1=C(C)NC2=C(C(=O)CC(c3ccccc3)C2)C1c1cc(OC)c(OC)cc1Br (stereo not drawn) | 39*
O=C1C(=O)N(CCCn2ccnc2)C(c2ccncc2)/C1=C(\O)c1ccc(F)cc1 (stereo not drawn) | 0
CNc1c(C(=O)O)ccc2c1C(=O)c1ccccc1C2=O | -149
CCc1ccc(NS(=O)(=O)c2ccc3[nH]cc(C(=O)NCc4ccc(C)cc4)c(=O)c3c2)cc1 | -15

High-throughput results (PubChem)
